About 13,000 (3.2%) of roughly 400,000 compounds were called active. About 18% were inconclusive and are not listed. The call rests on the fitted dose curve; in most records, active means well fitted cell-killing curve with a large enough effect; inconclusive means small, poorly fitted or top-dose-only effect, or effect the other way; inactive means flat fitted curve, though single readings scatter. Shown is part of a subset that was picked to be rich in actives. A call without a number means that no potency is given here.
Potency means the concentration at half of the fitted maximal effect.

The test in a line: qHTS assay for MDR1-selective chemotherapeutics: Primary screen using the drug-selected MDR subline cells KB-V1. Further: nearly all actives have a fitted effect of over 60% in size. As to conditions: KB-V1 MDR cells viability, CellTiter-Glo, 72 h; series mostly up to 46.1 µM. From the text:
A prime difficulty in effectively treating cancer is the development of cellular resistance to multiple structurally unrelated anticancer drugs, a phenomenon known as multidrug resistance (MDR). […] Numerous strategies to overcome P-gp-mediated MDR have been explored, including the design of drugs that evade recognition and efflux, and development of inhibitors to block efflux and restore drug accumulation. […] An alternative approach is to exploit resistance by identifying drugs that target MDR cells over the non-resistant parental cells from which they were selected. […] The development of MDR1-selective agents represents a new strategy for resolving multidrug resistance, as it remains a long-standing clinical challenge for cancer chemotherapy.
Our goal is to identify compounds that selectively kill P-gp-expressing MDR cells. We will identify MDR1-selective compounds by comparing toxicity of compounds in the screening library against parental, drug-naive (KB-3-1) adenocarcinoma cells as well as their drug-selected MDR sub-line (KB-V1). The differential toxicity of compounds against these two cell lines will be used to identify MDR1-selective compounds, whose cytotoxicity is potentiated, rather than diminished, by P-gp expression. This assay will be utilized to conduct a quantitative high-throughput screen (qHTS) in collaboration with the NIH Chemical Genomics Center to identify selective agents, and probe hits arising from the screen will be validated using secondary assays and characterized through a well-established follow-up research program. This screen was run against the entire NCGC library collection of about 400,000 compounds.
NIH Molecular Libraries Probe Production Network [MLPCN]
NIH Chemical Genomics Center [NCGC]
PI: Michael Gottesman, National Cancer Institute, NIH
Briefly, 5 microL of media containing either KB-V1 cells (columns 1-2, 4-48) are dispensed into Greiner white, treated solid-bottom 1536-well assay plates (media-only control is added to column 3). Compounds are then transferred via Kalypsys pin tool equipped with 1536-pin array (10 nL slotted pins, V&P Scientific, San Diego, CA). Following addition of compound, the plates are incubated at 37 degrees C for 72 hours. CellTiter-Glo (2.5 µL/well) is then added, and the plates are read in a ViewLux reader (Perkin-Elmer, clear luminescence filter, 1 second exposure, 1x binning) following a 10 minute incubation. All cells are dispensed in DMEM phenol-red free media containing 10% FBS.
Library plates were screened starting from the lowest and proceeding to the highest concentration. Vehicle-only plates, with DMSO being pin-transferred to columns 5-48, will be inserted uniformly at the beginning and the end of each library in order to monitor and record any shifts in the background, which can be affected by reagent dispensers or loss in enzyme activity over time. Screening data will be corrected, normalized, and concentration-effect relationships will be derived by using publicly-available NCGC, NCATS curve fitting algorithms (http://ncgc.nih.gov/pub/openhts).
In general terms: Quantitative high-throughput screening tests each substance at several concentrations.
On to `O=c1[nH]c2ccccc2n1C1CCN(C(c2ccccc2)c2nnnn2Cc2ccccc2)CC1` (stereo not drawn), for which the Potency is 18.4 µM (active).
For `O=C(COC(=O)c1ccccc1)Nc1ccc(Cl)cc1C(=O)c1ccccc1` the value was “inactive”.
As for `COC(=O)C1=C(c2ccccc2)C[C@@H]2CC[C@H]1N2C(=O)NCc1ccco1`, the Potency entry was “inactive”.
As for `O=C(Nc1ccc(Cl)cc1C(=O)c1ccccc1)c1cc(Cl)cc(Cl)c1`, the Potency result was “inactive”.
The result for `COC(=O)N1C(c2ccccc2)C1c1ccccc1` (stereo not drawn) reads “inactive”; that for `CC1CCCN1CCC(C(N)=O)(c1ccccc1)c1ccccc1` (stereo not drawn), “inactive”.
In the case of `O=[N+]([O-])c1cnc2ccc3ccccc3c2c1`, the Potency entry is “inactive”.
As for `CC(C)CN1Cc2cc(N3CCCCC3)ccc2-n2nncc2C1`, the Potency entry was “inactive”.
In the case of `O=C(O)/C=C/c1ccc2c(c1)OCO2`, the Potency result was “inactive”.
For `C/C(CCc1c[nH]c2ccccc12)=N\O` the value was “inactive”.
The result for `COc1cc(-n2c(=S)[nH]c3ccc(C)cc3c2=O)c(Cl)cc1Cl` reads 9.2 µM (active).
Turning to `CCOC(=O)C1(c2ccccc2)CCN(CC(O)c2ccc(NC(C)=O)cc2)CC1` (stereo not drawn), the Potency entry is “inactive”.
As for `C[C@]12CCC3C(CC[C@H]4C[C@@H](O)CC[C@]34C)C1CC[C@@H]2O` (stereo partly drawn), the Potency result is “inactive”.
With `C[C@]12CC[C@H](O)C[C@H]1CC[C@@H]1C2CC[C@]2(C)[C@@H](C3=CC(=O)OC3)[C@@H](O)C[C@]12O` (stereo partly drawn), the Potency was 6.51 µM (active).
Turning to `Nc1ccc(Cc2ccc(N)c(Cl)c2)cc1Cl`, the Potency result was “inactive”.
As to `Cc1cc(C)c2c(c1)NP(=S)(c1ccccc1)N2` (stereo not drawn), the Potency result was “inactive”.
The result for `CC1CNCCN1c1ccc(Cl)cc1` (stereo not drawn) reads “inactive”; that for `Cc1ccc(Cn2nnnc2CN2CCC(n3nnc4ccccc43)CC2)cc1`, 5.8 µM (active).
For `COC(=O)C1=C(c2ccc(F)cc2OCc2ccccc2)C[C@@H]2CC[C@H]1N2C(=O)NCc1ccc(Cl)cc1` the value was “inactive”.
The result for `CC=C(C)C(=O)OC1CCN2CC=C(COC(=O)C(O)(C(C)OC)C(C)(C)O)C12` (stereo not drawn) reads “inactive”; that for `Fc1ccc(C2N3CCCN23)cc1` (stereo not drawn), “inactive”; that for `CCCCn1c(O)c(C(CC)=NCc2ccco2)c(=O)[nH]c1=O`, 20.6 µM (active).
Take `Cc1ncoc1C(=O)NCC1=C(c2cccc3ccccc23)C[C@@H]2CC[C@H]1N2Cc1ccco1`: the Potency result was “inactive”.
Turning to `COc1ccc(-n2nnnc2C(c2cccc3ccccc23)N2CCC(n3c(=O)[nH]c4ccccc43)CC2)cc1` (stereo not drawn), the Potency result was “inactive”.
The result for `COc1cc(C(c2c(O)c3ccccc3oc2=O)c2c(C)n(C)n(-c3ccccc3)c2=O)ccc1O` (stereo not drawn) reads “inactive”.
The result for `COC(=O)[C@@H]1C(OC(=O)c2ccccc2)CC2CCC1N2C` (stereo partly drawn) reads “inactive”; that for `CCCCCn1c(=O)c(C(=O)NCc2ccccc2)c(O)c2ccccc21`, “inactive”; that for `COC(=O)C1=C(c2ccc(F)cc2OCc2ccccc2)C[C@@H]2CC[C@H]1N2C(=O)NCc1ccc2[nH]ccc2c1`, “inactive”.
For `C[C@]12CCC3C(CC[C@H]4[C@H](O)[C@H](O)CC[C@]34C)C1CC[C@@H]2O` (stereo partly drawn), the Potency entry is “inactive”.
On to `Cc1ccc(C(C)C)c(OCC(=O)N2CCN(CC(=O)N3CCOCC3)CC2)c1`, for which the Potency result is “inactive”.
Consider `ClC(Cl)(Cl)c1ccccc1`, for which the Potency result was “inactive”.
For `Oc1ccc2c3c1OC1[C@H](O)CC[C@@]4(O)[C@@H](C2)N(CC2CC2)CC[C@]314` (stereo partly drawn), the Potency result was “inactive”.
On to `CC(Cc1ccccc1)NC=O` (stereo not drawn), for which the Potency entry was “inactive”.
For `CC(c1ccccc1)(c1ccccc1)c1ccncc1`, the Potency result is “inactive”.
For the molecule `C[C@]12CCCCC1=CC(=O)C1C2CC[C@@]2(C)C1C[C@@H](F)[C@@H]2O` (stereo partly drawn), the Potency entry was “inactive”.
For `C=C(C)C1(CCCC)C(=O)NC(=S)NC1=O` the value was “inactive”; for `COC(=O)C1=C(c2cc3ccccc3s2)C[C@@H]2CC[C@H]1N2C(=O)NCCO`, “inactive”; for `O=C(CCN1CCCCC1)NCC(=O)Nc1ccc(Br)cc1C(=O)c1ccccc1`, 18.4 µM (active).
For `COC(=O)C1=C(c2ccc(F)cc2OCc2ccccc2)C[C@@H]2CC[C@H]1N2C(=O)NCc1ccc(OC)c(OC)c1` the value was “inactive”; for `O=C(NC1CCCCC1)N1Cc2cc(N3CCCCC3)ccc2-n2nncc2C1`, “inactive”; for `C[C@H]1CN([C@@H](C)CO)C(=O)CCCn2nncc2CO[C@H]1CN(C)C(=O)Oc1cccc2ccccc12`, “inactive”.
Take `COC(=O)C(O)(c1ccc(NC(=O)c2ccco2)c(OC)c1)C(F)(F)F` (stereo not drawn): the Potency result is “inactive”.
Consider `N[C@@H](Cc1c[nH]c2ccccc12)c1nnc(SCc2c(F)cccc2Cl)o1`, for which the Potency is 18.4 µM (active).
For `COc1ccc(C2C=C(C)Oc3c2c(=O)oc2ccccc32)cc1OC` (stereo not drawn) the value was “inactive”; for `O=C(O)c1cc[c]([Sb](=[O])([OH])[OH])cc1[N+](=O)[O-]`, “inactive”; for `CCC1(CC(C)c2ccccc2)C(=O)NC(=O)NC1=O` (stereo not drawn), “inactive”.
As to `CCCCCCCCCCCCn1ccc(=N)cc1`, the Potency was 8.2 µM (active).
As for `COC(=O)C1=C(c2ccc(OCc3ccccc3)cc2)C[C@@H]2CC[C@H]1N2C(=O)NCc1ccc(Cl)cc1`, the Potency was 14.6 µM (active).
For `COC(=O)C1=C(c2ccccc2OCc2ccccc2)C[C@@H]2CC[C@H]1N2C(=O)NCc1ccc(OC)cc1` the value was “inactive”; for `Cc1c(Oc2cc(NN3CCCCC3)c([N+](=O)[O-])cc2[N+](=O)[O-])cccc1[N+](=O)[O-]`, “inactive”.
The result for `Cc1ccc(S(=O)(=O)N(C)c2ccc(C(=O)NCC3(N(C)C)CCCCC3)cc2)cc1` reads “inactive”; that for `O=C1NC(=O)C(Cc2ccccc2)C(=O)N1`, “inactive”.
With `O=C1NC(=O)C(CCc2ccccn2)(Cc2cccc(Cl)c2Cl)C(=O)N1c1ccc(Br)cc1` (stereo not drawn), the Potency is 7.31 µM (active).
`C[N+]1(C)CCOC(O)(c2ccc(-c3ccc(C4(O)C[N+](C)(C)CCO4)cc3)cc2)C1` (stereo not drawn): the Potency result is “inactive”.
The result for `CCCCn1c(=O)c(C(=O)Nc2ccccc2Cl)c(O)c2ccccc21` reads “inactive”.
The result for `CCCCCn1c(=O)c(C(=O)NCc2ccccn2)c(O)c2ccccc21` reads 14.6 µM (active).
The result for `COC(=O)C1=C(c2ccc(OCc3ccccc3)cc2)C[C@@H]2CC[C@H]1N2C(=O)NCc1cccc(F)c1` reads 7.31 µM (active); that for `CC(=O)NC(=O)NC(C)Cc1ccccc1` (stereo not drawn), “inactive”; that for `COC(=O)C1=C(c2ccc(F)cc2OCc2ccccc2)C[C@@H]2CC[C@H]1N2C(=O)NCc1ccc(C(C)(C)C)cc1`, “inactive”.
Take `Cn1c(O)c(C(=Nc2ccc(F)cc2)c2ccccc2)c(=O)n(C)c1=O`: the Potency entry is “inactive”.
For `O=C(CN1CCCCC1)Nc1ccc(Br)cc1C(=O)c1ccccc1Cl` the value was “inactive”.
`CC1(C)Cc2c(C#N)c(N3CCNCC3)nc(-c3ccco3)c2CS1`: the Potency result is “inactive”.
The result for `Oc1cc2c(cc1CN1CCN(c3ccccc3)CC1)OCO2` reads “inactive”.

For the origin of these results see PubChem BioAssay AID1347076 (National Center for Advancing Translational Sciences (NCATS), 2019).
